# Experimental data reported in the supplement of paper PMC6555819.
# System: PPARg:RXRa 270nM:90nM, anti-RXR (NR concentration 270 nM, RXRa partner concentration 90 nM)
# Experiment: PBM binding z-score (relative to random genomic background probes); higher = stronger binding; sequences stand for … in GC…GCGATTGACAGCGTAGAATGAAGG
# Outline: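 The probes on custom Agilent 4×180K protein-binding microarrays were double-stranded, with 34-nt variable regions bearing direct-repeat seeds, single-nucleotide variants, half-site ablations and random human genomic background sequences. Incubation lasted 1 h with ligand-free nuclear receptor dimers in PBS pH 7.4, 2% milk, 0.02% Triton X-100, 1 mM DTT, 0.2 mg/mL BSA and 0.4 mg/ml salmon testes DNA. Antibodies against each partner (one per run) detected bound dimers, and fluorescence scans were regression-normalized. Binding z-scores take the random background probes as reference.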
row,Sequence,PBM binding z-score
1,CGAACGAAGGCATGAGTTGATAGCAAATGCCGAT,-0.579
2,AGTCAAAGTTCAACTAGGTAACGTAAGATATGCT,6.67
3,CCTTCCGGGTCACGAGGTTATAGCACGACGAGCG,6.88
4,CCTACTGGGCCCAGGTCATTGATCAGTCAAAGCA,1.4
5,CTACCAAGGTGAACAAGGTAGTTGATTACTATTC,0.808
6,TCTATAAGTTGATTAGGGCAACCGAAACAGCGGA,2.02
7,CCTAGCAGGCCAATATGGGTCACTCAAGGCTTGA,1.86
8,GCTCGGAGGCCAAGGTCAGAGCTTTGTCCGTAGA,1.47
9,GCTATTAGATGAAAGGGCAACCGAATGATTCTCG,5.46
10,CCCACTGGGCCATCAGGTCATTGATATCAACGTT,3.57
11,ACAGACAGGTGATGAAGGAAACTCAGGCTATCAT,-0.12
12,ACTAGTTGGTCAGCTGAGGTCACGCACAATTCGG,3.28
13,ATCTCTAGGTAACAAGTTCAGTTAAAGAGAGGAC,2.05
14,CGTCAAAGTTCAACTAAGGTAACGTAAAGCACGC,5.44
15,CCTAGCAGGCCAGGGCCACTCAAGCATTTCGCTT,-1.16
16,CCTACTGGGCCATCAGGTCTTTGATATCAACGTT,1.66
17,AGTCAAAGTTCATCTAGGTAACGTCAGATATGCT,6.54
18,ACTAGCAGGCCAAGGGTCACTCATGATTAGTCCG,7.48
19,TCATATAGGTAAAGGTGAAAGTTGAACGATATGA,5.66
20,TGAATGAGTTTAAAGATCAGGGAACGTGGCGTCG,1.77
21,CGTCCACGGTCAATGCTAGGTCAGTGAAAGCATT,0.186
22,CAAACTCGGTCACCGGAAGGTCAAAGTCCGCATG,4.26
